PI5P4Ka inh = PI5P4K alpha (human) kinase inhibition; PI5P4Kalpha enzyme, ADP-Glo luminescence, 60 min; stronger effect = lower value; AID 652105; 1.2% of 330,000 active; max response, %; active = max response of -50% or lower; inconclusive = between -30% and -50%; inactive = -30% or higher; also: value at the top dose of about 77 µM; % is scaled to controls: 0 for no effect and ±100 for the full control effect
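ADP-Glo luminescence end-point after a 60 min room-temperature kinase reaction. PI5P4Kalpha and substrate in HEPES pH 7.4 buffer with EGTA, 0.1% CHAPS and 5% DMSO; ATP at 5 microM final.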
G9a block = blocks human histone lysine methyltransferase G9a; Q96KQ7; G9a H3K9 monomethylation, AlphaScreen, 2 h; Potency, µM (highest dose often 102 µM), for the others: at the top dose activity, negative = inhibition, hits mostly inhibitors; 8.8% of 350,000 active; also: potency is read from the fitted curve at half-maximal effect; % is scaled to controls: 0 for no effect and ±100 for the full control effect; nearly all actives have a fitted effect of over 75% in size
Target sequence (Q96KQ7 913-1193 limits assumed): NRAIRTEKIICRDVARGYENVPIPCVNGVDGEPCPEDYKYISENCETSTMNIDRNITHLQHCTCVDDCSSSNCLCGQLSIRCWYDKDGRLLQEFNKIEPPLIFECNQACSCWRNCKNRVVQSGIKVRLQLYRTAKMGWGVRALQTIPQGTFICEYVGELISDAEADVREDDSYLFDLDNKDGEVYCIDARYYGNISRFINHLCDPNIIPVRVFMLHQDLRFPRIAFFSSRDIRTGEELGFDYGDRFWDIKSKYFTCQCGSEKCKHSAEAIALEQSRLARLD
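Step 1: enzyme (final 20 nM) with compound, 15 min RT. Step 2: substrate peptide 500 nM and SAM 20 uM, 2 h RT. Step 3: anti-H3K9me1 antibody and AlphaScreen beads, 10 min, then plate read.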
HP1b binding inh = HP1-beta chromodomain-methylated histone interaction inhibition; Potency, µM (series often up to 114 µM), without a hit: top-dose activity change, negative = inhibition, actives largely listed as inhibitors; P83916; 0.56% of 390,000 active; AlphaScreen HP1-beta / biotin-H3K9me3 peptide binding; also: potency is read from the fitted curve at half-maximal effect; nearly all actives have a fitted effect of over 70% in size
Target sequence (P83916 whole entry, looked up): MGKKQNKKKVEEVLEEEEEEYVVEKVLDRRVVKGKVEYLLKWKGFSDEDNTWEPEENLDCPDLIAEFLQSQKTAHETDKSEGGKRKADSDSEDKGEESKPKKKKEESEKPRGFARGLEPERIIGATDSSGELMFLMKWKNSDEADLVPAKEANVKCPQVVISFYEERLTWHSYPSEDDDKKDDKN
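Compound inhibition of the preformed complex between 50 nM HP1-beta and 50 nM biotinylated H3K9me3 peptide was read by AlphaScreen. Buffer was PBS pH 7.4 with 0.01% Tween-20. Incubations ran 30 min at room temperature, with 10 ug/mL donor/acceptor beads.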
PLK1 PBD inh = blocks phosphopeptide binding to human PLK1 polo-box domain; Plk1 PBD binding of FITC phosphopeptide, fluorescence polarization; 2.8% of 360,000 active; Potency, µM, without a hit: max response, negative = inhibition, hits mostly inhibitors; P53350; also: potency is read from the fitted curve at half-maximal effect; series mostly up to about 57 µM; % is scaled to controls: 0 for no effect and ±100 for the full control effect; nearly all actives have a fitted effect of over 65% in size
JMJD2A Tudor = JMJD2A Tudor domain (human) inhibition; O75164; Potency, µM (top dose mostly 114 µM), inactives show top-dose activity change, negative = inhibition, usual class: inhibitors; 4.4% of 390,000 active; AlphaScreen JMJD2A-Tudor / H3K4me3 peptide binding; also: potency is read from the fitted curve at half-maximal effect; % is scaled to controls: 0 for no effect and ±100 for the full control effect; nearly all actives have a fitted effect of over 50% in size
BAZ2B inh = inhibitors of human BAZ2B bromodomain; Q9UIF8; AlphaScreen BAZ2B-H3K14Ac peptide displacement; Potency, µM (doses to about 114 µM), without a hit: top-dose activity change, negative = inhibition, actives largely listed as inhibitors; 4.4% of 360,000 active; AID 504333; also: potency is read from the fitted curve at half-maximal effect; % is scaled to controls: 0 for no effect and ±100 for the full control effect; nearly all actives have a fitted effect of over 60% in size
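Complex of BAZ2B and biotin-H3K14Ac (50 nM apiece) forms over 30 min at RT, then faces library compounds up to 110 uM for another 30 min; AlphaScreen beads added, 20 min dark incubation, luminescence read.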
* = called active by the depositor; ? = inconclusive; / = not tested or not shown; [ ] = remark or other dose. This is a sample that favours compounds with a hit; in the whole collection about 12% have one here. Unless noted, calls follow the shape of the dose curve; as a rule, active = well fitted curve in the direction sought with a large enough effect; inconclusive = small, poorly fitted or top-dose-only effect, or another doubt; inactive = no such curve, though single readings can be large; an effect the other way counts as inactive or inconclusive.

SMILES | PI5P4Ka inh | G9a block | HP1b binding inh | PLK1 PBD inh | JMJD2A Tudor | BAZ2B inh
C=CCNCCCOc1ccc(C(C)(C)c2ccccc2)cc1 | 3 | 10µM* | ? | -7% | 1.6µM* | 40µM*
Cc1ccc(-n2c(-c3ccccc3)n[nH]c2=S)c(C)c1 | 0 | 1.8µM* | 41% | -8% | ? | -5%
COc1ccc(C(=O)Nc2ccc(N3CCCCCC3)cc2)cc1S(=O)(=O)N1CCOCC1 | 1 | ? | ? | 1% | 7.1µM* | 28µM*
O=C(Nc1cccc(F)c1)c1ccc(Br)o1 | 3 | 28µM* | 16% | -4% | -27% | -13%
CCc1ccc(/C=C2/SC(=S)N(CCC(=O)Nc3ccc(C(=O)O)cc3)C2=O)cc1 | / | 91% | / | / | / | ?
COc1ccccc1Nc1ccc(Nc2ccccc2OC)nn1 | -7 | 50µM* | -17% | -1% | ? | -34%
O=C(CC(=O)N1CCOCC1)N1CCOCC1 | 0 | / | 11%[57 µM] | 2% | 3% | /
O=c1nc(-c2ccccc2)c2ccccc2[nH]1 | -6 | -1% | 14% | -4% | -3% | 8%
O=C(NCc1ccco1)C1CCN(Cc2ccc(F)cc2)CC1 | -7 | 32µM* | ? | -7% | 50µM* | 50µM*
C=CCc1ccc(OCCCOc2ccc(C)c(C)c2)c(OC)c1 | 22 | 275% | 155% | -7% | 123% | 177%
CC(=O)Nc1nc(-c2ccc3c(c2)CC(C)N3C(=O)C2CC2)c(C)s1 (configuration not stated) | -4 | 25µM* | ? | -16% | -32% | ?
CCN1CCCC1CNC(=O)c1cc(N)ccc1OC (configuration not stated) | 0 | / | ? | 2% | 0.79µM* | /
CCOc1ccc(C(=O)Nc2ccc3oc(-c4ccc(C)cc4C)nc3c2)cc1Br | / | 5%[59 µM] | 24% | / | -12% | -1%
CC(Oc1ccc(F)cc1)C(=O)Nc1cc(S(=O)(=O)N2CCCCC2)ccc1N1CCOCC1 (configuration not stated) | -2 | 13µM* | 4% | -4% | -18% | 0%
COc1ccc(CNC(=O)c2c(C)oc3c2C(=O)c2ccccc2C3=O)cc1 | -4 | 11µM* | 8% | -8% | ? | 7.9µM*
CCN(CCCc1ccccc1)CCCc1ccccc1 | 6 | ? | -9% | -15% | 22µM* | ?
CCN(C(=O)CCN1C(=O)/C(=C/c2ccccc2)SC1=S)C1CCS(=O)(=O)C1 (configuration not stated) | -4 | 6% | 16% | -18% | -30% | -35%
COC(=O)[C@@]12C[C@@H](CC(=O)N3CCSCC3)C(=O)N(Cc3ccc4c(c3)OCO4)C1=CCC(C)(C)C2 | 6 | / | / | -5% | / | /
O=S(=O)(CCc1ccncc1)c1ccc(Cl)cc1 | 2 | 35µM* | 7% | -3% | -21% | ?
NC(=O)C1CCCN(C(=O)c2ccc(NC(=O)c3cccs3)cc2)C1 (configuration not stated) | -9 | -43%[12.7 µM] | 26% | -7% | -7% | 1%
O=S(=O)(c1ccc2c(c1)OCCO2)N1CCN(S(=O)(=O)c2ccc3nc(Cl)c(Cl)nc3c2)CC1 | / | / | / | / | -6% | /
CC(C)CCC(CC(C)O)c1n[nH]c(=S)n1-c1ccccc1 (configuration not stated) | -2 | 6.3µM* | 8% | -2% | 8.9µM* | 10%
Cc1cc2c(n1-c1ccc(C(=O)O)cc1)CCCCC2 | / | 7.9µM* | / | / | / | 13µM*
CCCCOC(=O)c1ccc(NC(=O)c2csnn2)cc1 | / | -10%[59 µM] | 17% | / | -5% | 3%
COC(=O)C1CC2=C(CCCC2=O)N(Cc2ccccc2)C1=O (configuration not stated) | 0 | / | 6% | -15% | -9% | /
CC(=O)Nc1ccc(S(=O)(=O)NCc2ccc3[nH]c(C)cc3c2)cc1 | -9 | -9%[59 µM] | -18% | -12% | ? | -34%
Cc1ccc2c(c1)N(CC(=O)NCc1cccc(Cl)c1)C(=O)c1cccnc1O2 | / | 9%[59 µM] | 26% | / | -6% | 2%
CC1CCCC(C)N1/N=C/c1ccc([N+](=O)[O-])cc1 (configuration not stated) | -5 | -39%[2.33 µM] | ? | -9% | 35µM* | 40µM*
O=c1[nH]c(N/N=C/c2cc3c(cc2[N+](=O)[O-])OCO3)nc2ccccc12 | 5 | 18µM* | 48% | 2% | -7% | -36%

Screening results from PubChem.
